# From PubChem BioAssay (NCI)
# The panel holds about 79,000 compounds, 15% with a hit somewhere; the sample as a whole holds those more often. Values without a mark were called inactive. Active and inactive are the calls of the source. No stated cut-off is given here; in the data, active means growth inhibition above about 70%; inactive means the rest.
# Test: NCI Yeast Anticancer Drug Screen. Data for the sgs1 mgt1 strain (AID 161);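 further: 0% = growth of cultures given vehicle only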
# Settings: S. cerevisiae sgs1 mgt1 strain, at 5.0 µM (retest, dose inferred, filed as 0.5), stronger effect = higher value
# In short: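 Compounds are added to genetically altered yeast, and growth is compared with cultures given vehicle alone to give percent inhibition.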
row,SMILES,growth inhibition
1,OC(OC/C(I)=C(/I)COC(O)C(Cl)(Cl)Cl)C(Cl)(Cl)Cl (configuration not stated),-2%
2,COC(C)(C)[C@@H]1CCCN1C1=C(C)C(=O)OC1,61%
3,COc1ccc(-c2nc(C)[nH]c(=O)c2Cc2c(O)ccc3ccccc23)cc1,1%
4,C1CCC(CCNCCC2CCCCC2)CC1,25%
5,CC1=C(C)C1[N+](=O)[O-],44%
6,COc1ccc2c(c1)OC(c1ccccc1O)CC2=O (configuration not stated),-10%
7,CCN(CC)c1ccc(NC(CC(O)c2ccccc2)c2ccccc2)cc1 (configuration not stated),-5%
8,COc1cc(/C=C/C(=O)c2ccc3ccccc3c2)cc(OC)c1OC,1%
9,C=CC(=C)OC,-2%
10,O=C1OC(=O)c2ccc([N+](=O)[O-])c3cccc1c23,2%
11,CCCOC(=O)CSC#N,56%
12,CCCCN(CCCC)CCCCCCNc1cc(OC)cc2cccnc12,3%
13,CN1C(Cl)=NS(=O)(=O)c2ccccc21,9%
14,COc1cc(C(=O)CBr)c2ccc(Cl)cc2n1,94% (active)
15,CCCCCCCCCCCCCCCC(=O)N(CCCN(CC)CC)C(C)CCCN(CC)CC (configuration not stated),51%
16,CC1(c2ccccc2)OC1C(=O)N(c1ccccc1)c1ccccc1 (configuration not stated),12%
17,CCCCCCCNC1CCCc2cc(OC)ccc21 (configuration not stated),28%
18,Cc1ccc(S(=O)(=O)NCCSCCSCCNS(=O)(=O)c2ccc(C)cc2)cc1,-2%
19,COc1ccc(C2C3CCCC(C(c4ccc(OC)cc4)N2C)C32NC(=O)NC2=O)cc1 (configuration not stated),23%
20,CC(C)OC1=C(Cl)C(=O)c2c(cccc2[N+](=O)[O-])C1=O,48%
21,COC(=O)c1nnn(-c2ccc(Cl)cc2Cl)c1C(=O)c1ccc(Cl)c(Cl)c1,4%
22,O=Cc1cc2c(s1)C(=O)c1sccc1C2=O,84% (active)

# Same assay, conditions: S. cerevisiae sgs1 mgt1 strain, at 50.0 µM (retest, dose inferred, filed as 5.0), stronger effect = higher value
row,SMILES,growth inhibition
1,O=C1c2ccccc2C(=O)c2sc(Nc3cc(Cl)ccc3Cl)nc21,99% (active)
2,OCC(c1ccccc1)c1ccccc1,34%
3,CN(C)c1nc(=NCc2ccco2)ss1,80% (active)
4,C/C=C\C=N\NC(N)=S,6%
5,O=C(/C=N/O)c1c(-c2ccccc2)[nH]c(-c2ccccc2)c1-c1ccccc1,90% (active)
6,Cc1c2ccccc2c(CO)c2cc(F)c3ccccc3c12,99% (active)
7,O=C(O)Cc1cccc2c(=O)c3cccc([N+](=O)[O-])c3[nH]c12,60%
8,Cc1ccc(SC2=C(N(C)C)C(=O)c3ccccc3C2=O)cc1,91% (active)
9,O=C1C(Cl)=C(Cl)C(=O)c2cc(Cl)c(Cl)cc21,99% (active)
10,CC1=C(C2CO2)C(=O)C(C)=C(C2CO2)C1=O (configuration not stated),99% (active)
11,CCc1cc(CC)c(-c2ccco2)c(COC(=O)NC)c1,78% (active)
12,COC(=O)C(=O)N(c1cc(C)ccc1C)c1cc(C)ccc1C,57%
13,COC1=CC(=O)c2c(O)c3c(c(O)c2C1=O)C=C(C)OC3O (configuration not stated),22%
14,O=[N+]([O-])c1ccccc1NCCO,-12%
15,CCCCCCCCCCCCCCCC[N+](C)(C)CC(=O)O,97% (active)
16,S=C(SSSSC(=S)N1CCCCC1)N1CCCCC1,96% (active)
17,COC(O)C12OC3CO[Si](C(C)C)(C(C)C)O[Si](C(C)C)(C(C)C)OC3C1Oc1nc(=O)ccn12 (configuration not stated),98% (active)
18,O=C(O)c1ccccc1C(c1ccccc1)c1ccccc1,71% (active)
19,OC(OC/C(I)=C(/I)COC(O)C(Cl)(Cl)Cl)C(Cl)(Cl)Cl (configuration not stated),86% (active)
20,COC(C)(C)[C@@H]1CCCN1C1=C(C)C(=O)OC1,99% (active)

row,SMILES,growth inhibition
1,COc1ccc(-c2nc(C)[nH]c(=O)c2Cc2c(O)ccc3ccccc23)cc1,8%
2,C1CCC(CCNCCC2CCCCC2)CC1,99% (active)
3,CC1=C(C)C1[N+](=O)[O-],98% (active)
4,COc1ccc2c(c1)OC(c1ccccc1O)CC2=O (configuration not stated),11%
5,CCN(CC)c1ccc(NC(CC(O)c2ccccc2)c2ccccc2)cc1 (configuration not stated),5%
6,COc1cc(/C=C/C(=O)c2ccc3ccccc3c2)cc(OC)c1OC,45%
7,C=CC(=C)OC,1%
8,O=C1OC(=O)c2ccc([N+](=O)[O-])c3cccc1c23,2%
9,CCCOC(=O)CSC#N,98% (active)
10,CCCCN(CCCC)CCCCCCNc1cc(OC)cc2cccnc12,13%
11,CN1C(Cl)=NS(=O)(=O)c2ccccc21,18%
12,COc1cc(C(=O)CBr)c2ccc(Cl)cc2n1,97% (active)
13,CCCCCCCCCCCCCCCC(=O)N(CCCN(CC)CC)C(C)CCCN(CC)CC (configuration not stated),99% (active)
14,CC1(c2ccccc2)OC1C(=O)N(c1ccccc1)c1ccccc1 (configuration not stated),98% (active)
15,CCCCCCCNC1CCCc2cc(OC)ccc21 (configuration not stated),64%
16,Cc1ccc(S(=O)(=O)NCCSCCSCCNS(=O)(=O)c2ccc(C)cc2)cc1,1%
17,COc1ccc(C2C3CCCC(C(c4ccc(OC)cc4)N2C)C32NC(=O)NC2=O)cc1 (configuration not stated),98% (active)
18,CC(C)OC1=C(Cl)C(=O)c2c(cccc2[N+](=O)[O-])C1=O,99% (active)
19,COC(=O)c1nnn(-c2ccc(Cl)cc2Cl)c1C(=O)c1ccc(Cl)c(Cl)c1,99% (active)
20,O=Cc1cc2c(s1)C(=O)c1sccc1C2=O,99% (active)
